Records with an inconclusive call do not appear. Activity calls are given as the source filed them. Unless noted, the call rests on the fitted dose curve; in most records, active means well fitted curve in the direction sought with a large enough effect in the repeat runs; inconclusive means weak or mixed curves; inactive means no such curve, though single readings can be large; an effect the other way counts as inactive or inconclusive.
Legend:
[1] = A CellTox Green Cytotoxicity Assay to monitor cytotoxicity in HepG2 cells - 24 hour (AID 1224878); further: nearly all actives have a fitted effect of over 45% in size
In short: (§1)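 HepG2 cells, 600/well, preincubated 5 h with CellTox Green dye, then exposed to Tox21 compounds in DMSO at 37 C for up to 40 h. Dead-cell DNA fluorescence read at the indicated time point.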

[2] = A CellTox Green Cytotoxicity Assay to monitor cytotoxicity in HepG2 cells - 40 hour (AID 1224879); further: nearly all actives have a fitted effect of over 40% in size
In short: as §1

[3] = qHTS RealTime-Glo MT Cell Viability Assay in HEK293 cells - 0 hour (AID 1224880); further: top concentration of the series differs between compounds; nearly all actives have a fitted effect of over 45% in size
In short: (§2)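 600 cells/well were plated with the nonlytic NanoLuc/prosubstrate reagent, pre-incubated 5 h, then given 23 nL of compound in DMSO. Incubation at 37 C for 40 h, with luminescence from viable-cell-reduced substrate read repeatedly from 0 h.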

[4] = A CellTox Green Cytotoxicity Assay to monitor cytotoxicity in HEK293 cells - 32 hour (AID 1224881); further: nearly all actives have a fitted effect of over 40% in size
In short: (§3)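 HEK293 cells, 600/well, were preincubated 5 hours and then exposed to compounds at 37 C for up to 40 hours. A cell-impermeant cyanine dye staining dead-cell DNA was read by fluorescence at 0, 8, 16, 24, 32 and 40 h time points.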

[5] = A CellTox Green Cytotoxicity Assay to monitor cytotoxicity in HepG2 cells - 0 hour (AID 1224882); further: nearly all actives have a fitted effect of over 35% in size
In short: as §1

[6] = A CellTox Green Cytotoxicity Assay to monitor cytotoxicity in HepG2 cells - 32 hour (AID 1224883); further: nearly all actives have a fitted effect of over 50% in size
In short: as §1

[7] = A CellTox Green Cytotoxicity Assay to monitor cytotoxicity in HEK293 cells - 8 hour (AID 1224884); further: nearly all actives have a fitted effect of over 35% in size
In short: as §3

[8] = qHTS RealTime-Glo MT Cell Viability Assay in HepG2 cells - 16 hour (AID 1224885); further: nearly all actives have a fitted effect of over 50% in size
In short: (§4)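 Cell number in HepG2 cultures estimated from NanoLuc luminescence generated by metabolic reduction of a prosubstrate by living cells. The homogeneous, nonlytic format allowed repeated reads at 0, 8, 16, 24, 32 and 40 h of compound exposure.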

[9] = qHTS RealTime-Glo MT Cell Viability Assay in HEK293 cells - 24 hour (AID 1224886); further: top concentration of the series differs between compounds; nearly all actives have a fitted effect of over 50% in size
In short: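 Homogeneous bioluminescent viability format in HEK293 cells (600 cells/well). Following 5 h at 37 C/5% CO2, 23 nL compound was pintooled; the signal was measured repeatedly during 40 h incubation.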

[10] = qHTS RealTime-Glo MT Cell Viability Assay in HEK293 cells - 8 hour (AID 1224887); further: top concentration of the series differs between compounds; nearly all actives have a fitted effect of over 50% in size
In short: as §2

[11] = A CellTox Green Cytotoxicity Assay to monitor cytotoxicity in HEK293 cells - 16 hour (AID 1224888); further: nearly all actives have a fitted effect of over 35% in size
In short: as §3

[12] = qHTS RealTime-Glo MT Cell Viability Assay in HepG2 cells - 0 hour (AID 1224889); further: nearly all actives have a fitted effect of over 50% in size
In short: as §4

[13] = A CellTox Green Cytotoxicity Assay to monitor cytotoxicity in HepG2 cells - 8 hour (AID 1224890); further: nearly all actives have a fitted effect of over 45% in size
In short: as §1

[14] = qHTS assay to identify small molecule antagonists of the estrogen receptor alpha (ER-alpha) signaling pathway using the BG1 cell line in the presence of 0.1 nM 17-beta-estradiol - cell viability counter screen (AID 1259241); further: nearly all actives have a fitted effect of over 40% in size
In short: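 CellTiter-Fluor read (30 min, 37C) on ER-alpha/ERE-luc VM7Luc4E2 cells; 22 hr compound treatment; agonist 0.1 nM E2 final; same-well multiplex.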

[15] = qHTS assay to identify small molecule antagonists of the androgen receptor (AR) signaling pathway using the MDA cell line in the presence of 0.5 nM R1881 - cell viability counter screen (AID 1259242); further: nearly all actives have a fitted effect of over 45% in size
In short: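 MDA-kb2 cells (MMTV-luciferase, AR/GR responsive) were treated with compounds plus 0.5 nM R1881 (final) for 16 hr at 37C, 0% CO2. Viability was then read in the same wells as live-cell protease fluorescence (CellTiter-Fluor, 30 min).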

[16] = target: Androgen receptor (Homo sapiens) (UniProt P10275); test: qHTS assay to identify small molecule antagonists of the androgen receptor (AR) signaling pathway using the MDA cell line in the presence of 0.5 nM R1881 (AID 1259243); further: nearly all actives have a fitted effect of over 50% in size
Androgen receptor (Homo sapiens), sequence (P10275 whole entry, looked up): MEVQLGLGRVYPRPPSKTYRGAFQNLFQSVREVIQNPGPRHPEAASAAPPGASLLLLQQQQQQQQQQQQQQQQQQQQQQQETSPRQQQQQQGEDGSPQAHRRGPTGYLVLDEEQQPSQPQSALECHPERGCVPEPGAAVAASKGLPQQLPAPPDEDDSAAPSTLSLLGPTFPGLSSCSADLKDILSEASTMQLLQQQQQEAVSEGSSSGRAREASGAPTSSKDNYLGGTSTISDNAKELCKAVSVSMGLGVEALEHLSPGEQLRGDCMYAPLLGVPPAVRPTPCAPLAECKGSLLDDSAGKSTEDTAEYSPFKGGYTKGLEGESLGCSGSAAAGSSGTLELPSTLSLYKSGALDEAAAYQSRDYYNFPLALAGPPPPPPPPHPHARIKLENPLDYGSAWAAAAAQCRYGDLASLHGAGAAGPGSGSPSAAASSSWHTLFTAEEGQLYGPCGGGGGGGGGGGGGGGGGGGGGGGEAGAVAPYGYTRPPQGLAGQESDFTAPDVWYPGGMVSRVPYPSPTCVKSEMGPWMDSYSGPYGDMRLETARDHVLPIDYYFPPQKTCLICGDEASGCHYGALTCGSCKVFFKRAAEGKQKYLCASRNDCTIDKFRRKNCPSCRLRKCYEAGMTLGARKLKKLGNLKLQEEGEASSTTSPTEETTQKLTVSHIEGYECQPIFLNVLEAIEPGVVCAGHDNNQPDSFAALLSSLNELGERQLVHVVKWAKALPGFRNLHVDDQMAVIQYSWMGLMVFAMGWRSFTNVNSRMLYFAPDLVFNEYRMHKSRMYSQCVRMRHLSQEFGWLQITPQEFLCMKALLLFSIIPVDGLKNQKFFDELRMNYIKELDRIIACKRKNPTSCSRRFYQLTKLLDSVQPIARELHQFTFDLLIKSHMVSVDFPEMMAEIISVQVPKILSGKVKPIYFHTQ
In short: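 MDA-kb2 cells (MMTV-luciferase, responsive to AR and GR) at 3,000/well, rested 5 h at 37C, 0% CO2, then given compounds plus 0.5 nM R1881 (final) for 16 hr. Luciferase read with ONE-Glo after 30 min at room temperature.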

[17] = qHTS assay to identify small molecule phospholipidosis (PLD) inducers (AID 1259344; active means well fitted curve in the direction sought with a large enough effect; an effect the other way counts as inactive or inconclusive)
In short: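 HepG2 cells grown on collagen I take up LipidTOX Red while exposed to compound for 24 h; after fixation they are imaged at 20x and pit metrics are extracted.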

[18] = qHTS assay to identify small molecule HDAC inhibitors (AID 1259364)
In short: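 Wild-type HCT-116 cells, plated overnight at 37 C, exposed to compounds 2 hr at 37 C; luminogenic HDAC-Glo substrate then added 30 min at room temperature. Luminescence reports relative endogenous class I/II HDAC activity.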

[19] = qHTS assay to identify small molecule HDAC inhibitors - cell viability counter screen (AID 1259365)
In short: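 To flag cytotoxic hits, 1,500 wild-type HCT-116 cells per well, plated the day before, receive test compounds for 2hr at 37 C before CellTiter-Glo reagent and a luminescence read.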

[20] = target: Estrogen receptor (Homo sapiens) (UniProt P03372); test: qHTS assay to identify small molecule antagonists of the estrogen receptor alpha (ER-alpha) signaling pathway using the BG1 cell line in the presence of 0.1 nM 17-beta-estradiol (AID 1259244); further: nearly all actives have a fitted effect of over 50% in size
Estrogen receptor (Homo sapiens), sequence (P03372 whole entry, looked up): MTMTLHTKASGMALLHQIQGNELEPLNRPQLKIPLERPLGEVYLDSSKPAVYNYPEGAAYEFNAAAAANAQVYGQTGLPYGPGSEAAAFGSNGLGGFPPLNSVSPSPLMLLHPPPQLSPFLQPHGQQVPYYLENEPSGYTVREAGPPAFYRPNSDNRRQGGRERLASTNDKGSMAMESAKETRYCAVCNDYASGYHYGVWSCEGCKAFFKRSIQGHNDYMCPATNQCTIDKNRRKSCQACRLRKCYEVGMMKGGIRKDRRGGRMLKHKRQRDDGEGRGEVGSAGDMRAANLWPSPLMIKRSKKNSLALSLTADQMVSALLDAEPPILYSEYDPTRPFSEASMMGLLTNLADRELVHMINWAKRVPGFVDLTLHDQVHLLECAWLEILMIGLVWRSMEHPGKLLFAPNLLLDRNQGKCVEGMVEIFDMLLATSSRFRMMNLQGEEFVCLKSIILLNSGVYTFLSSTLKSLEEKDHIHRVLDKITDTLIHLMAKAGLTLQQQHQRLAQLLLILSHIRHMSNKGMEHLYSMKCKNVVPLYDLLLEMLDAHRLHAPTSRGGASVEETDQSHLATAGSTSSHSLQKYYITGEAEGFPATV
In short: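 VM7Luc4E2 cells (endogenous full-length ER-alpha, 4×ERE-luciferase), kept 5 days in phenol red-free, charcoal-stripped FBS medium; 4,000 cells/well. Compounds added with 0.1 nM (final) 17beta-estradiol, 22 hr at 37C; luminescence read with ONE-Glo after 30 min.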
On the % scale 0 is the no-effect control and ±100 the full control effect.

CC(C)(C)NCC(O)COc1cccc2c1CCC(=O)N2 (stereo not given)
inactive: Potency [1] | Potency [2] | Potency [3] | Potency [4] | Potency [5] | Potency [6] | Potency [7] | outcome [8] | outcome [9] | outcome [10] | Potency [11] | Potency [12] | Potency [13] | outcome [14] | outcome [15] | Potency [16] | Potency [17] | Potency [18]

O=C[C@@H](O)[C@H](O)[C@H](O)CO
inactive: Potency [1] | Potency [2] | Potency [3] | Potency [4] | Potency [5] | Potency [6] | Potency [7] | outcome [8] | outcome [9] | outcome [10] | Potency [11] | Potency [12] | Potency [13] | outcome [14] | outcome [15] | Potency [16] | Potency [18] | outcome [19]

O=CN1CCCCC1
inactive: Potency [1] | Potency [2] | Potency [3] | Potency [4] | Potency [5] | Potency [6] | Potency [7] | outcome [8] | outcome [9] | outcome [10] | Potency [11] | Potency [12] | Potency [13] | outcome [14] | outcome [15] | outcome [20] | Potency [18] | outcome [19]

Cc1cc(C)c(N)c(Cl)c1
inactive: Potency [1] | Potency [2] | Potency [3] | Potency [4] | Potency [5] | Potency [6] | Potency [7] | outcome [8] | outcome [9] | outcome [10] | Potency [11] | Potency [12] | Potency [13] | outcome [14] | outcome [15] | outcome [20] | Potency [18] | outcome [19]

CCCCCCCCCCCC(C)=O
inactive: Potency [1] | Potency [2] | Potency [3] | Potency [4] | Potency [5] | Potency [6] | Potency [7] | outcome [8] | outcome [9] | outcome [10] | Potency [11] | Potency [12] | Potency [13] | outcome [14] | outcome [15] | outcome [20] | Potency [18] | outcome [19]

C/C=C(\C)C=O
inactive: Potency [1] | Potency [2] | Potency [3] | Potency [4] | Potency [5] | Potency [6] | Potency [7] | outcome [8] | outcome [9] | outcome [10] | Potency [11] | Potency [12] | Potency [13] | outcome [14] | outcome [15] | outcome [20] | outcome [19]

C=CCCCCCCCCCCCCCC
inactive: cytotoxicity [1] 1.07% [at 15.8 µM] | cytotoxicity increase [2] -1.48% [at 15.8 µM] | activity change, negative = cytotoxicity [3] -0.897% [at 15.8 µM] | cytotoxicity increase [4] -0.422% [at 15.8 µM] | cytotoxicity [5] 7.56% [at 15.8 µM] | cytotoxicity increase [6] -0.009% [at 15.8 µM] | cytotoxicity increase [7] 2.81% [at 15.8 µM] | activity change, negative = cytotoxic [8] -0.802% [at 15.8 µM] | activity change, negative = cytotoxicity [9] -1.45% [at 15.8 µM] | activity change, negative = cytotoxicity [10] -3.89% [at 15.8 µM] | activity change [11] -0.657% [at 15.8 µM, active compounds read high] | activity change, negative = cytotoxicity [12] 10.7% [at 15.8 µM] | cytotoxicity increase [13] 8.14% [at 15.8 µM] | activity change, negative = cytotoxicity [14] 0.733% [at 19 µM] | viability change, negative = cytotoxic [15] 1.94% [at 19 µM] | activity change, negative = inhibition [20] -1.96% [at 19 µM] | activity change, negative = inhibition [18] 0.0889% [at 19 µM] | activity change, negative = cytotoxicity [19] 1.69% [at 19 µM]

O=C(CCBr)N1CCN(C(=O)CCBr)CC1
inactive: Potency [1] | Potency [2] | Potency [3] | Potency [4] | Potency [5] | Potency [6] | Potency [7] | outcome [8] | outcome [9] | outcome [10] | Potency [11] | Potency [12] | Potency [13] | outcome [14] | outcome [15] | Potency [17]

NNC(=O)CCCCC(=O)NN
inactive: Potency [1] | Potency [2] | Potency [3] | Potency [4] | Potency [5] | Potency [6] | Potency [7] | outcome [8] | outcome [9] | outcome [10] | Potency [11] | Potency [12] | Potency [13] | outcome [14] | outcome [15] | outcome [20] | Potency [18] | outcome [19]

COC(=O)C(c1ccccc1Cl)N1CCc2sccc2C1 (stereo not given)
inactive: Potency [1] | Potency [2] | Potency [3] | Potency [4] | Potency [5] | Potency [6] | Potency [7] | outcome [8] | outcome [9] | outcome [10] | Potency [11] | Potency [12] | Potency [13] | outcome [14] | outcome [15] | Potency [17] | Potency [18] | outcome [19]

CC(=O)Oc1ccc(C(C)=O)cc1
inactive: Potency [1] | Potency [2] | Potency [3] | Potency [4] | Potency [5] | Potency [6] | Potency [7] | outcome [8] | outcome [9] | outcome [10] | Potency [11] | Potency [12] | Potency [13] | outcome [14] | outcome [15] | outcome [20] | Potency [18] | outcome [19]

CCOC(=O)CN1CCCC1=O
inactive: Potency [1] | Potency [2] | Potency [3] | Potency [4] | Potency [5] | Potency [6] | Potency [7] | outcome [8] | outcome [9] | outcome [10] | Potency [11] | Potency [12] | Potency [13] | outcome [14] | outcome [15] | outcome [20] | Potency [18] | outcome [19]

NC[C@H]1O[C@H](O[C@H]2[C@H](O)[C@@H](O[C@H]3O[C@H](CO)[C@@H](O)[C@H](N)[C@H]3O)[C@H](N)C[C@@H]2N)[C@H](N)[C@@H](O)[C@@H]1O
inactive: cytotoxicity [1] -0.281% [at 15.8 µM] | cytotoxicity increase [2] -4.11% [at 15.8 µM] | activity change, negative = cytotoxicity [3] -0.44% [at 15.8 µM] | cytotoxicity increase [4] -0.0128% [at 15.8 µM] | cytotoxicity [5] 1.75% [at 15.8 µM] | cytotoxicity increase [6] -2.59% [at 15.8 µM] | cytotoxicity increase [7] 1.34% [at 15.8 µM] | activity change, negative = cytotoxic [8] 3.1% [at 15.8 µM] | activity change, negative = cytotoxicity [9] 5.12% [at 15.8 µM] | activity change, negative = cytotoxicity [10] 14.7% [at 15.8 µM] | activity change [11] 2% [at 15.8 µM, active compounds read high] | activity change, negative = cytotoxicity [12] 5.28% [at 15.8 µM] | cytotoxicity increase [13] 0.922% [at 15.8 µM] | activity change, negative = cytotoxicity [14] 2.9% [at 19 µM] | viability change, negative = cytotoxic [15] -0.928% [at 19 µM] | Potency [17] | activity change, negative = inhibition [18] 0.718% [at 19 µM]

From PubChem BioAssay (Tox21)
